Source: PubChem BioAssay AID720690 (Broad Institute, 2013)
Potency and affinity values are given separately. Calls of active or inactive are those of the source.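 The calls were made as follows: active = every repeat run showing a signal drop whose fitted half-maximal concentration is at most twice the top tested concentration; inconclusive = repeat runs disagree, or flat partial drop, or poor fit; inactive = the rest.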

Test: HEK293T cytotoxicity, dose response, cytotoxicity control for miR-122 modulator project, cell-based, activator set, cherry-pick (AID 720690)
Details: HEK293T viability, CellTiter-Glo luminescence, 48 h; series mostly up to 26 µM

SMILES | outcome
CNc1nc(NCC2CCCCC2)c2sccc2n1 | inactive
CNC(=O)C[C@@H]1CC[C@@H]2[C@H](COc3ccc(NC(=O)c4cccc(OC)c4)cc3C(=O)N2C)O1 | inactive
O=C(Cn1c(=O)c2ccccc2n(CC(=O)N2CCCCC2)c1=O)N1CCCCC1 | inactive
CN1C(=O)c2cc(NC(=O)c3ccc4c(c3)OCO4)ccc2OC[C@H]2O[C@@H](CC(=O)O)CC[C@@H]21 | inactive
CNC(=O)C[C@@H]1CC[C@@H]2[C@@H](COc3ccc(NC(=O)c4ccccc4F)cc3C(=O)N2C)O1 | inactive
Cc1cccc(NC(=O)Nc2ccc3c(c2)C(=O)N(C)[C@H]2CC[C@H](CC(=O)O)O[C@H]2CO3)c1 | inactive
N=c1c2c(-c3ccccc3)c(-c3ccccc3)n(Cc3ccccc3)c2ncn1CCCO | inactive
C[C@@H]1CN([C@@H](C)CO)C(=O)Cc2cc(NC(=O)Nc3ccc(C(F)(F)F)cc3)ccc2O[C@H]1CN(C)CC1CCCCC1 | inactive
CN(C)CCCNC(=O)C[C@@H]1CC[C@H]2[C@@H](COc3ccc(NC(=O)c4cccc(F)c4)cc3C(=O)N2C)O1 | inactive
CCCCN(CCCC)C(=O)CN(C)S(=O)(=O)c1ccc2c(c1)n(C)c(=O)c(=O)n2C | inactive
CCCC(=O)Nc1ccc2c(c1)C(=O)N(C)[C@@H]1CC[C@H](CC(=O)NCc3cccc(F)c3)O[C@H]1CO2 | inactive
CCN(C[C@H]1N[C@H](CO)[C@H]1c1ccc(-c2ccc(F)cc2)cc1)C(=O)COC | inactive
CO[C@@H]1CN(C)C(=O)c2ccc(NS(C)(=O)=O)cc2OC[C@H](C)N(C(=O)CN(C)C)C[C@@H]1C | inactive
CCCNC(=O)N1[C@@H]2CN(C(=O)c3ccccc3)c3ccccc3[C@@H]2[C@@H]1CO | inactive
COc1ccc(CNCCC(c2ccc(OC)cc2)c2ccccc2OC)cc1 (stereo unspecified) | inactive
O=C(c1cccnc1)N1C[C@H]2[C@@H](c3ccccc31)[C@H](CO)N2C(=O)Nc1ccccc1Cl | inactive
C/C=C/c1ccc([C@H]2[C@H](CO)N(C(C)=O)[C@H]2CN(C)C(=O)c2ccccn2)cc1 | inactive
COCC(=O)N1[C@H](CO)[C@@H](c2ccccc2)[C@H]1CN(C)C(=O)c1ccncc1 | inactive

SMILES | outcome
Cc1cccc(NC(=O)c2sc3nc(-c4ccc(F)cc4)cn3c2C)n1 | inactive
C=CCc1c(OC)ccc2ccc(=O)oc12 | inactive
CCC(=O)N1[C@@H](CO)[C@H](c2ccccc2)[C@@H]1CN(C(C)C)S(C)(=O)=O | inactive
Cc1nn(C)cc1NC(=O)C[C@@H]1CC[C@H]2[C@@H](COc3ccc(NC(=O)Nc4cccc(Cl)c4)cc3C(=O)N2C)O1 | inactive
CCNC(=O)C[C@@H]1CC[C@@H]2[C@@H](COc3ccc(NC(=O)c4ccccc4)cc3C(=O)N2C)O1 | inactive
COCC(=O)NC[C@H]1N[C@H](CO)[C@H]1c1ccc(C2=CCCC2)cc1 | inactive
COc1cc(N)c(Cl)cc1NC(=O)c1ccccc1 | inactive
O=S(=O)(Nc1nccs1)c1ccc(NS(=O)(=O)c2cccs2)cc1 | inactive
C[C@@H]1CN([C@@H](C)CO)S(=O)(=O)c2ccc(C#Cc3ccncc3)cc2O[C@@H]1CN(C)C(=O)Nc1ccc2c(c1)OCO2 | inactive
CCNC(=O)Nc1ccc2c(c1)C(=O)N(C)[C@H]1CC[C@H](CC(=O)NCCOC)O[C@@H]1CO2 | inactive
C/C=C/c1ccc([C@H]2[C@@H](CNC(=O)c3ccncc3)N(C(=O)CC)[C@H]2CO)cc1 | inactive
C/C=C/c1ccc([C@@H]2[C@H](CO)N(Cc3ccccn3)[C@H]2CNC(=O)CC)cc1 | inactive
CN1C(=O)c2cc(NC(=O)c3cccc(F)c3)ccc2OC[C@H]2O[C@H](CC(=O)N3CCc4ccccc4C3)CC[C@H]21 | inactive
C/C=C/c1ccc([C@@H]2[C@@H](CO)N(C(C)=O)[C@H]2CN(C(=O)COC)C(C)C)cc1 | inactive
CO[C@@H]1CN(C)C(=O)c2cc(NC(=O)Nc3ccc(Cl)c(Cl)c3)ccc2OC[C@H](C)NC[C@H]1C | inactive
CCC(=O)N1[C@H](CO)[C@@H](c2ccccc2)[C@H]1CN(C(C)C)S(C)(=O)=O | inactive
C[C@H](CO)N1C[C@H](C)[C@@H](CN(C)Cc2ccc(-c3ccccc3)cc2)Oc2ncc(C#CCN(C)C)cc2C1=O | inactive
COCC(=O)N(C)C[C@H]1Oc2cc(C#Cc3cccnc3)ccc2S(=O)(=O)N([C@@H](C)CO)C[C@H]1C | inactive
